In the supplement of paper PMC7156485:
± gives the standard deviation of the averaged measurements.

Assays:
Settings in all cases: concentration: 10 µM; 24 h
[1] = test system: HCC1569; assay: cell number relative to DMSO (% of DMSO); higher = more cells (less growth inhibition / toxicity)
Procedure, shortened: (§1)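 In 384-well plates holding 800 HCC1569 or TDF cells per well in RPMI with 10% FBS, compounds were tested at 10 µM for 24 h at 37 °C in triplicate. Fixation used 3.7% formaldehyde. Staining used a rabbit anti-H1.0 antibody with an AlexaFluor 647 secondary, plus DAPI. Each value, H1.0 nuclear intensity or cell number, is a median of replicates shown as percent of the plate control, and HCC1569 values were smoothed for positional effects.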

[2] = test system: TDF; assay: as above
Procedure, shortened: as §1

[3] = test system: TDF; assay: H1.0 immunofluorescence intensity relative to DMSO (% of DMSO); higher = stronger H1.0 induction, active = 120 or more
Procedure, shortened: as §1

[4] = test system: HCC1569; assay: H1.0 immunofluorescence intensity relative to DMSO (% of DMSO); higher = stronger H1.0 induction, active = 140 or more
Procedure, shortened: as §1
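Throughout, for H1.0 immunofluorescence intensity relative to DMSO: TDF is a line of transformed human dermal fibroblasts of mesenchymal origin.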
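Throughout, for cell number relative to DMSO: TDF denotes transformed human dermal fibroblasts of mesenchymal origin.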

Compound | cell number [1] | cell number [2] | H1.0 immunofluorescence intensity [3] | H1.0 immunofluorescence intensity [4]
CC(N)c1cccc(Cl)c1Cl.Cl (racemic) | 100 | 94.2 | 102 (inactive) | 101 (inactive)
O=P([O-])(O)C(Cl)(Cl)P(=O)([O-])O.[Na+].[Na+] [Clodronic acid] | 101 | 101 | 93.4 (inactive) | 96.4 (inactive)
CCCCc1ccc(C(=O)O)nc1 [Fusaric acid] | 105 | 110 | 90.2 (inactive) | 88.6 (inactive)
C[N+]1(C)C2CCC1CC(OC(=O)c1c[nH]c3ccccc13)C2.[I-] (centres undefined) [3-Tropanylindole-3-carboxylate methiodide] | 100 | 106 | 95.5 (inactive) | 114 (inactive)
c1ccc2c(c1)[nH]c1cnccc12 [Norharmane] | 100 | 106 | 97.6 (inactive) | 92 (inactive)
COC(=O)c1cc2c(cn1)[nH]c1ccccc12 [Methyl beta-carboline-3-carboxylate] | 98.8 | 105 | 90.1 (inactive) | 95.3 (inactive)
CCCCCC=CCC=CCC=CCC=CCCCC(=O)NCCO [Anandamide (20:4, n-6)] | 103 | 94.1 | 99.2 (inactive) | 96.7 (inactive)
CCn1cnc2c(Nc3cccc(Cl)c3)nc(NC3CCCCC3N)nc21 (centres undefined) | 54 | 13.5 | 141 (active) | 134 (inactive)
Cc1[nH]c2ccc(Cl)cc2c1C1=CCNCC1.Cl | 99.8 | 93.5 | 107 (inactive) | 120 (inactive)
CC(C)(OO)c1ccccc1 [Cumene hydroperoxide] | 101 | 113 | 105 (inactive) | 99.6 (inactive)
CCNC(=O)C[C@@H]1N=C(c2ccc(Cl)cc2)c2cc(OC)ccc2-n2c(C)nnc21 | 86.4 | 71.9 | 141 (active) | 198 (active)
CCC(CO)NC(=O)C1C=C2c3cccc4c3c(cn4C)CC2N(C)C1.O=C(O)C=CC(=O)O (centres undefined) [Methysergide maleate] | 101 ± 2.7 | 97.1 ± 7 | 100 (inactive) | 97 (inactive)
CC1=C(C)C(=O)C(CCC(C)(O)CCCC(C)CCCC(C)CCCC(C)C)=C(C)C1=O (racemic) | 99 | 104 | 98.7 (inactive) | 101 (inactive)
Nc1ccc(CCN2CCN(c3cccc(C(F)(F)F)c3)CC2)cc1 | 95.1 | 98.9 | 99.4 (inactive) | 107 (inactive)
CC1OC(C[N+](C)(C)C)CC1O.[Cl-] (racemic) | 102 | 101 | 96.4 (inactive) | 92 (inactive)
CC12CCC(O)CC1CCC1C2CCC2(C)C(C3=CC(=O)OC3)C(O)CC12O (centres undefined) [Gitoxigenin] | 104 | 73.1 | 103 (inactive) | 81.4 (inactive)
CNC(=O)Oc1ccc2c(c1)C1(C)CCN(C)C1N2C.CNC(=O)Oc1ccc2c(c1)C1(C)CCN(C)C1N2C.O=S(=O)(O)O (centres undefined) [Physostigmine sulfate] | 97.1 | 102 | 90.4 (inactive) | 106 (inactive)
Br.NCc1cc(=O)[nH]o1 [Muscimol hydrobromide] | 103 | 119 | 89.5 (inactive) | 91 (inactive)
CN1CC(CNC(=O)OCc2ccccc2)CC2c3cccc4c3c(cn4C)CC21 (centres undefined) [Metergoline] | 97.2 | 105 | 118 (inactive) | 120 (inactive)
COc1cc2c(c(OC)c1OC)-c1ccc(OC)c(=O)cc1C(NC(C)=O)CC2 (centres undefined) [Colchicine] | 57.57 ± 0.52 | 9.12 ± 1.6 | 168 (active) | 132 (inactive)
O=[N+]([O-])C=Cc1ccc2c(c1)OCO2 [Syk Inhibitor III] | 37.1 | 33.2 | 122 (active) | 99.6 (inactive)
CC(=O)OC1C(c2ccc(=O)oc2)C2(C)CCC3C(CCC4CC(O)CCC43C)C23OC13 (centres undefined) [Cinobufagin] | 53.5 | 42.2 | 115 (inactive) | 99.5 (inactive)
Cl.Cl.Clc1ccc(N2CC3CCC(C2)N3)nn1 | 103 | 110 | 90.8 (inactive) | 95.7 (inactive)
CC(=O)[C@H]1CC[C@H]2[C@@H]3CC[C@H]4C[C@](C)(O)CC[C@]4(C)[C@H]3CC[C@]12C [(3alpha,5alpha)-3-hydroxy-3-methylpregnan-20-one] | 105 | 93 | 101 (inactive) | 111 (inactive)
C=CCN1CCC23c4c5ccc(O)c4OC2C(=NN=C2CCC4(O)C6Cc7ccc(O)c8c7C4(CCN6CC=C)C2O8)CCC3(O)C1C5.Cl.Cl (centres undefined) [Naloxonazine dihydrochloride] | 77.5 | 62.9 | 126 (active) | 121 (inactive)
COc1ccc(C(CN(C)C)C2(O)CCCCC2)cc1 (centres undefined) [Venlafaxine] | 102 | 107 | 106 (inactive) | 110 (inactive)
